Reference: PubChem BioAssay AID624256 (NMMLSC, 2012)
The campaign covered roughly 360,000 compounds. About 3,700 (1%) were called active. Not shown: some 2% with an inconclusive outcome.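 Rule for the calls: active = normalized GFP-positive differentiation at or above the plate's own cutoff, the solvent-only control mean plus 3 SD; inconclusive = no clear call, values can overlap the other calls; inactive = the rest.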 The sample as a whole holds a higher share of actives than the screen did.

Assay: induction of myeloid progenitor differentiation, primary screen, cell-based, flow cytometry, MLPCN library (AID 624256);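 for GFP+ MAC1+ double positive: cells exposed to compound for four days before flow analysis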;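 for normalized GFP-positive differentiation: cells exposed to compound for four days before flow analysis; 0% = DMSO wells and 100% = fulvestrant positive control at 5 µM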
Conditions: ER-HoxA9 myeloid progenitors, lysozyme-GFP differentiation, at 10 µM; GFP+ MAC1+ double positive: measured here: differentiation confirmed by MAC1 staining, stronger effect = higher value; normalized GFP-positive differentiation: stronger effect = higher value
For `O=C(CN(c1ccccc1)S(=O)(=O)c1ccc(Cl)cc1)Nc1ccccc1C(=O)N1CCCC1`, the GFP+ MAC1+ double positive was 17.3% and the normalized GFP-positive differentiation was 34.3% (active). In the case of `O=c1c(F)cn(C2CCCO2)c(=O)n1Cc1ccccc1Cl` (stereo not given), the GFP+ MAC1+ double positive is reported as 11.2% and the outcome is reported as “inactive”. With `Cc1nc2c(OCc3ccc(Cl)cc3)cccn2c1N(C)Cc1cccs1` the GFP+ MAC1+ double positive was 0.4% and the outcome was “inactive”. In the case of `N#Cc1ccc(C(C(=O)NCc2ccccc2)n2c(=O)c(-c3ccco3)nc3ccccc32)cc1` (stereo not given), the GFP+ MAC1+ double positive is reported as 2.4% and the outcome is reported as “inactive”. With `CCc1nc2c(OCC(N)=O)cccn2c1N(C)C(=O)c1ccc(OC)cc1` the GFP+ MAC1+ double positive was 1.1% and the outcome was “inactive”. With `FC(F)(F)Oc1ccccc1C(c1nnnn1C1CCCCC1)N1CCN(C/C=C/c2ccccc2)CC1` (stereo not given) the GFP+ MAC1+ double positive was 1.6% and the outcome was “inactive”. For `CCOC(=O)c1ccc(-c2ccc3ncnc(N(C)Cc4sccc4C)c3c2)o1`, the GFP+ MAC1+ double positive was 2% and the outcome was “inactive”. In the case of `Cc1ccc(C)c(C(O)c2ncc(-c3cccc4ccccc34)[nH]2)c1` (stereo not given), the GFP+ MAC1+ double positive is reported as 0.8% and the outcome is reported as “inactive”. In the case of `COc1cc(C2CC(=O)c3cnc(NC(C)=O)nc3C2)cc(OC)c1OC` (stereo not given), the GFP+ MAC1+ double positive is reported as 0.9% and the outcome is reported as “inactive”. In the case of `COc1cccc(NC(=S)C(C#N)=C2N(C)c3ccccc3N2C)c1`, the GFP+ MAC1+ double positive is reported as 0.3% and the outcome is reported as “inactive”. With `Nc1ccc(C(=O)N2CCN(S(=O)(=O)c3ccc(Cl)cc3)CC2)cc1[N+](=O)[O-]` the GFP+ MAC1+ double positive was 0.1% and the outcome was “inactive”. In the case of `CCc1ccc(CN(C)C(=O)CCc2nnc(-c3ccc(-c4ccccc4)cc3)o2)nc1`, the GFP+ MAC1+ double positive is reported as 0.1% and the outcome is reported as “inactive”. In the case of `CC(C)Oc1ccc(Cc2n[nH]c(=S)n2Cc2ccccc2)cc1Cl`, the GFP+ MAC1+ double positive is reported as 0.3% and the outcome is reported as “inactive”. With `CC(=O)N1C[C@@H](CO)[C@@H](N(C)C(=O)c2ccco2)C[C@H]1c1ccccc1` the GFP+ MAC1+ double positive was 0.1% and the outcome was “inactive”. In the case of `CC(C)(C)NC(=O)NC(=O)COC(=O)CCC1CCCCC1`, the GFP+ MAC1+ double positive is reported as 0.5% and the outcome is reported as “inactive”. In the case of `COC(=O)[C@@]12C[C@@H](CC(=O)NCCCCc3ccccc3)C(=O)N(CCc3ccc(OC)c(OC)c3)C1=CCC(C)(C)C2`, the GFP+ MAC1+ double positive is reported as 1.6% and the outcome is reported as “inactive”. For `COc1ccc(NC(=O)N(C)C[C@H]2Oc3ccc(NC(=O)C4CC4)cc3C(=O)N([C@H](C)CO)C[C@@H]2C)cc1`, the GFP+ MAC1+ double positive was 1.6% and the normalized GFP-positive differentiation was 10.4% (active). With `CCCCn1c(N)c(N(CCOC)C(=O)c2cccc(S(=O)(=O)N(C)c3ccccc3)c2)c(=O)[nH]c1=O` the GFP+ MAC1+ double positive was 1.3% and the normalized GFP-positive differentiation was 16.7% (active). For `COc1ccc(C2(O)C(=O)Nc3ccccc32)cc1` (stereo not given), the GFP+ MAC1+ double positive was 0.4% and the outcome was “inactive”. In the case of `CCN(CC)C(=O)CSC(Nc1cccc(F)c1)=C(C#N)C#N`, the GFP+ MAC1+ double positive is reported as 2.2% and the normalized GFP-positive differentiation is reported as 143% (active). For `CSc1ncccc1C(=O)Nc1ccc2c(c1)OCO2`, the GFP+ MAC1+ double positive was 1% and the outcome was “inactive”. For `CCNC(=O)c1cc2c(c(-c3cccc(-c4cncnc4)c3)n1)[C@H](CCO)N(C(C)=O)C2`, the GFP+ MAC1+ double positive was 0.5% and the outcome was “inactive”. With `O=C(CCC(=O)c1ccccc1)NCc1cccc(C(F)(F)F)c1` the GFP+ MAC1+ double positive was 0.7% and the outcome was “inactive”. For `COC(=O)[C@]12CCCCC=C1N(Cc1cccc3ccccc13)C(=O)[C@H](CC(=O)N1CCOCC1)C2`, the GFP+ MAC1+ double positive was 0.7% and the outcome was “inactive”. In the case of `CCS(=O)(=O)c1cc([N+](=O)[O-])c(Sc2ccccc2N)s1`, the GFP+ MAC1+ double positive is reported as 1.1% and the normalized GFP-positive differentiation is reported as 150% (active).
